Reference: publication PMC5540273 (PLoS ONE, 2017)

How the values were obtained:
Details in all cases: concentration: 1 μM,replicates: in singlicate; n = 1
PRKD3 = system: PRKD3
PRKG1 = system: PRKG1
PRKG2 = system: PRKG2
PRKR = system: T1, PRKR
T1 construct: gene EIF2AK2

PRKX = system: PRKX
PRP4 = system: PRP4
PYK2 = system: T2, PYK2
T2 construct: gene PTK2B

QSK = system: QSK
RAF1 = system: RAF1
RET = system: RET
RIOK1 = system: RIOK1
RIOK2 = system: RIOK2
RIOK3 = system: RIOK3
RIPK1 = system: RIPK1
RIPK2 = system: RIPK2
RIPK4 = system: RIPK4
RIPK5 = system: RIPK5
ROCK1 = system: ROCK1
ROCK2 = system: ROCK2
ROS1 = system: ROS1
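Also: KINOMEscan kinase panel screen.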

Cc1ccn2nc(-c3ccc(F)cc3)c(-c3ccncc3)c2c1.Cl [GW457859]
%Inh (PRKD3): 30%
%Inh (PRKG1): 0%
%Inh (PRKG2): 19%
%Inh (PRKR): 12%
%Inh (PRKX): 21%
%Inh (PRP4): 28%
%Inh (PYK2): 0%
%Inh (QSK): 0%
%Inh (RAF1): 15%
%Inh (RET): 4%
%Inh (RIOK1): 23%
%Inh (RIOK2): 0%
%Inh (RIOK3): 23%
%Inh (RIPK1): 1%
%Inh (RIPK2): 41%
%Inh (RIPK4): 6%
%Inh (RIPK5): 0%
%Inh (ROCK1): 12%
%Inh (ROCK2): 20%
%Inh (ROS1): 0%

Cn1ccc2ncnc(Oc3ccc(NC(=O)Nc4cccc(C(F)(F)F)c4)c(F)c3)c21
%Inh (PRKD3): 0%
%Inh (PRKG1): 18%
%Inh (PRKG2): 17%
%Inh (PRKR): 10%
%Inh (PRKX): 0%
%Inh (PRP4): 14%
%Inh (PYK2): 11%
%Inh (QSK): 0%
%Inh (RAF1): 80%
%Inh (RET): 100%
%Inh (RIOK1): 0%
%Inh (RIOK2): 0%
%Inh (RIOK3): 23%
%Inh (RIPK1): 23%
%Inh (RIPK2): 52%
%Inh (RIPK4): 0%
%Inh (RIPK5): 0%
%Inh (ROCK1): 0%
%Inh (ROCK2): 0%
%Inh (ROS1): 53%

COc1cc2ncn(-c3cc(OCC4CCCCC4)c(C(N)=O)s3)c2cc1OC [GSK204559]
%Inh (PRKD3): 2%
%Inh (PRKG1): 9%
%Inh (PRKG2): 0%
%Inh (PRKR): 0%
%Inh (PRKX): 10%
%Inh (PRP4): 0%
%Inh (PYK2): 0%
%Inh (QSK): 12%
%Inh (RAF1): 9%
%Inh (RET): 17%
%Inh (RIOK1): 90%
%Inh (RIOK2): 5%
%Inh (RIOK3): 67%
%Inh (RIPK1): 2%
%Inh (RIPK2): 0%
%Inh (RIPK4): 0%
%Inh (RIPK5): 0%
%Inh (ROCK1): 0%
%Inh (ROCK2): 0%
%Inh (ROS1): 9%

O=C1NCCc2[nH]c(-c3ccncc3)cc21
%Inh (PRKD3): 43%
%Inh (PRKG1): 83%
%Inh (PRKG2): 99.1%
%Inh (PRKR): 9%
%Inh (PRKX): 28%
%Inh (PRP4): 43%
%Inh (PYK2): 0%
%Inh (QSK): 0%
%Inh (RAF1): 17%
%Inh (RET): 0%
%Inh (RIOK1): 35%
%Inh (RIOK2): 20%
%Inh (RIOK3): 30%
%Inh (RIPK1): 4%
%Inh (RIPK2): 4%
%Inh (RIPK4): 56%
%Inh (RIPK5): 24%
%Inh (ROCK1): 97.9%
%Inh (ROCK2): 95.4%
%Inh (ROS1): 21%

CC(=O)Nc1ccc(-c2cc3ncnc(SCC(=O)O)c3s2)cc1
%Inh (PRKD3): 7%
%Inh (PRKG1): 1%
%Inh (PRKG2): 10%
%Inh (PRKR): 23%
%Inh (PRKX): 24%
%Inh (PRP4): 22%
%Inh (PYK2): 0%
%Inh (QSK): 1%
%Inh (RAF1): 14%
%Inh (RET): 15%
%Inh (RIOK1): 8%
%Inh (RIOK2): 0%
%Inh (RIOK3): 15%
%Inh (RIPK1): 0%
%Inh (RIPK2): 0%
%Inh (RIPK4): 2%
%Inh (RIPK5): 14%
%Inh (ROCK1): 0%
%Inh (ROCK2): 0%
%Inh (ROS1): 6%

COc1cccc(CNC(=O)NC2CCN(c3ccnc(Nc4cc(OC)c(OC)c(OC)c4)n3)C2)c1 (centres unmarked) [GSK1379765]
%Inh (PRKD3): 0%
%Inh (PRKG1): 3%
%Inh (PRKG2): 0%
%Inh (PRKR): 0%
%Inh (PRKX): 33%
%Inh (PRP4): 48%
%Inh (PYK2): 0%
%Inh (QSK): 0%
%Inh (RAF1): 21%
%Inh (RET): 19%
%Inh (RIOK1): 63%
%Inh (RIOK2): 0%
%Inh (RIOK3): 56%
%Inh (RIPK1): 17%
%Inh (RIPK2): 0%
%Inh (RIPK4): 40%
%Inh (RIPK5): 5%
%Inh (ROCK1): 67%
%Inh (ROCK2): 76%
%Inh (ROS1): 48%

NC(=O)Nc1sc(-c2ccc(F)cc2)cc1C(N)=O [GW789449]
%Inh (PRKD3): 0%
%Inh (PRKG1): 6%
%Inh (PRKG2): 8%
%Inh (PRKR): 35%
%Inh (PRKX): 0%
%Inh (PRP4): 75%
%Inh (PYK2): 26%
%Inh (QSK): 0%
%Inh (RAF1): 43%
%Inh (RET): 55%
%Inh (RIOK1): 99.4%
%Inh (RIOK2): 37%
%Inh (RIOK3): 98.5%
%Inh (RIPK1): 0%
%Inh (RIPK2): 0%
%Inh (RIPK4): 79%
%Inh (RIPK5): 69%
%Inh (ROCK1): 14%
%Inh (ROCK2): 0%
%Inh (ROS1): 0%

COC(=O)Nc1nc2cc(Oc3ccc(NC(=O)Nc4cc(C(F)(F)F)ccc4Cl)cc3)ccc2[nH]1.Cl [GW697465]
%Inh (PRKD3): 9%
%Inh (PRKG1): 2%
%Inh (PRKG2): 0%
%Inh (PRKR): 0%
%Inh (PRKX): 15%
%Inh (PRP4): 43%
%Inh (PYK2): 24%
%Inh (QSK): 9%
%Inh (RAF1): 89%
%Inh (RET): 100%
%Inh (RIOK1): 0%
%Inh (RIOK2): 2%
%Inh (RIOK3): 0%
%Inh (RIPK1): 41%
%Inh (RIPK2): 43%
%Inh (RIPK4): 1%
%Inh (RIPK5): 0%
%Inh (ROCK1): 26%
%Inh (ROCK2): 24%
%Inh (ROS1): 42%

Cc1ccc(C(=O)Nc2ccc(Oc3ccc4nc(NC(=O)C5CC5)cn4c3)c(F)c2)c(=O)n1-c1ccccc1
%Inh (PRKD3): 0%
%Inh (PRKG1): 5%
%Inh (PRKG2): 0%
%Inh (PRKR): 4%
%Inh (PRKX): 0%
%Inh (PRP4): 38%
%Inh (PYK2): 19%
%Inh (QSK): 0%
%Inh (RAF1): 82%
%Inh (RET): 100%
%Inh (RIOK1): 0%
%Inh (RIOK2): 0%
%Inh (RIOK3): 9%
%Inh (RIPK1): 99.9%
%Inh (RIPK2): 12%
%Inh (RIPK4): 0%
%Inh (RIPK5): 0%
%Inh (ROCK1): 0%
%Inh (ROCK2): 0%
%Inh (ROS1): 0%

CN1CCN(CCNc2nc3cc(Oc4ccc(NC(=O)Nc5cc(C(F)(F)F)ccc5F)cc4)ccc3[nH]2)CC1.Cl.Cl [GW768504]
%Inh (PRKD3): 0%
%Inh (PRKG1): 2%
%Inh (PRKG2): 0%
%Inh (PRKR): 24%
%Inh (PRKX): 0%
%Inh (PRP4): 0%
%Inh (PYK2): 18%
%Inh (QSK): 0%
%Inh (RAF1): 75%
%Inh (RET): 99.9%
%Inh (RIOK1): 0%
%Inh (RIOK2): 0%
%Inh (RIOK3): 8%
%Inh (RIPK1): 2%
%Inh (RIPK2): 1%
%Inh (RIPK4): 0%
%Inh (RIPK5): 3%
%Inh (ROCK1): 48%
%Inh (ROCK2): 0%
%Inh (ROS1): 16%
